aSyn 5UTR act: Activators via SNCA 5'UTR binding, MLPCN; alpha-synuclein 5'UTR reporter, activators screen; activity score, % (tested at 7.5 µM), hits read low; 300,000 tested, 7.1% active; AID 1814; in the data active = activity score below about -60%
Numbers stand for hits. Not all results are given here.

`O=c1[nH]c(N/N=C\c2ccc(F)cc2)nc2ccccc12` gave aSyn 5UTR act -150.
Screening CC(=O)Nc1ccc(C2CC(c3ccc(Cl)cc3)=NN2c2ccccc2)cc1 (stereo not drawn) returned aSyn 5UTR act -79.
For CCOC(=O)c1cc(C(=O)Nc2ccccc2F)nn1C the results were aSyn 5UTR act -159.
Screening O=C(c1nn2c(C(F)(F)F)cc(-c3ccco3)nc2c1Br)N1CCCc2ccccc21 returned aSyn 5UTR act inactive.
CSc1cccc(NC(=O)c2sc3nc4n(c(=O)c3c2C)CCC4)c1 was read as aSyn 5UTR act -130.8.
`C/C(=N\NC(=O)c1c[nH]c2ccccc12)c1ccc(C)s1` gave aSyn 5UTR act -186.
`C#CCn1cnc2c(cnn2-c2ccc(C)c(C)c2)c1=O` gave aSyn 5UTR act -107.
`O=C(N=C1SCC(=O)N1c1ccccc1Cl)c1ccco1` gave aSyn 5UTR act -174.
For CSc1nnc(NC(=O)c2ccco2)s1 the results were aSyn 5UTR act -77.
`O=C(NNc1c2ccccc2nc2ccccc12)c1ccc(O)cc1O` gave aSyn 5UTR act -78.6.
Screening Cc1oc2c(cc(NS(=O)(=O)c3ccc4c5c(cccc35)C(=O)N4)c3ccccc32)c1C(=O)OC(C)C returned aSyn 5UTR act -68.8.
Screening CC(=O)c1cccc(Nc2c3c(nc4ccccc24)CCC3)c1 returned aSyn 5UTR act inactive.
For c1ccc2oc(SCc3cn4ccccc4n3)nc2c1 the results were aSyn 5UTR act -111.
O=c1[nH]c(-c2ccccn2)nc2sc(-c3ccccc3)cc12 was read as aSyn 5UTR act -91.
For COc1ccc(C(=O)Nc2cc(-c3ccc(C)cc3)no2)cc1 the results were aSyn 5UTR act -65.
`CCC1(C)N=C(c2ccc3c(c2)OCO3)CC(c2ccccc2O)N1` (stereo not drawn) gave aSyn 5UTR act -286.
`Clc1ccc(C#Cc2cccnc2)cc1` gave aSyn 5UTR act -187.
COc1cc(/C=N/NC(=O)c2cccc([N+](=O)[O-])c2)ccc1OCc1ccccc1 was read as aSyn 5UTR act -135.
Screening Oc1ccc2c(c1)oc1cc(O)ccc12 returned aSyn 5UTR act -178.
`O=C(NCCOc1ccccc1)c1cncc(Br)c1` gave aSyn 5UTR act -92.
For COCc1nc2oc3ccc(C)cc3c(=O)c2cc1C(=O)OC the results were aSyn 5UTR act -270.
Cc1ccc(Cn2c(O)c(N=NC(=S)Nc3ccccc3F)c3ccccc32)cc1 was read as aSyn 5UTR act inactive.
`N#Cc1ccc(CO/N=C/c2ccccc2)cc1` gave aSyn 5UTR act -94.6.
For O=C(O)c1ccc2cc(-c3ccccc3)[nH]c2c1 the results were aSyn 5UTR act inactive.
Cn1nc(-c2ccc(Cl)cc2)c2cc(C(=O)NCCN3CCOCC3)sc21 was read as aSyn 5UTR act -107.
`COc1ccc(-c2noc(-c3ccc(Cl)cc3)n2)cc1` gave aSyn 5UTR act -131.
Screening Cc1ccc(NC(=O)CS(=O)c2ccccc2N)c(C)c1 (stereo not drawn) returned aSyn 5UTR act -96.
`O=C(CSc1ccsc1[N+](=O)[O-])NCc1ccccc1` gave aSyn 5UTR act -104.
For NCCOc1ccc(C2CCCCC2)cc1 the results were aSyn 5UTR act inactive.
CN(C)c1ccc(-c2sc(Nc3ccccc3)n[n+]2-c2ccc(F)cc2)cc1 was read as aSyn 5UTR act -203.
For CCS(=O)(=O)c1nnnn1-c1ccccc1S(C)(=O)=O the results were aSyn 5UTR act -173.6.
Cc1ccc(Cn2c(CCNc3nc(-c4ccc(Cl)c([N+](=O)[O-])c4)cs3)nc3cc(Cl)c(Cl)cc32)cc1 was read as aSyn 5UTR act -78.
For COc1ccc(C(=O)/C(=C/N(C)C)S(=O)(=O)c2ccccc2)cc1 the results were aSyn 5UTR act -160.5.
`CC(=O)c1cccc(NC(=O)CN2C=NS(=O)(=O)c3ccc(C)cc32)c1` gave aSyn 5UTR act -124.1.
For Cc1ccc(-n2cc(CN3CCC(CO)(Cc4ccccc4)CC3)cn2)cc1 the results were aSyn 5UTR act -108.
O=C(Nc1ccc(O)cc1)c1cc2ccccc2c(=O)s1 was read as aSyn 5UTR act -114.2.
Cc1cnc(NC(=O)c2cccs2)s1 was read as aSyn 5UTR act -82.
Screening Cc1ccc(NC(=O)Cc2noc3ccccc23)nc1 returned aSyn 5UTR act -69.
Fc1ccccc1-c1nc(-c2ccccc2)no1 was read as aSyn 5UTR act -96.6.
`COc1cccc2sc(Nc3nc(-c4ccncc4)cs3)nc12` gave aSyn 5UTR act inactive.
Screening COCCN(C(=O)c1ccccc1F)c1nnc(-c2ccc(OC)cc2)s1 returned aSyn 5UTR act -73.
`C/C(=N\Nc1cccc2cccnc12)c1ccc(C)cc1` gave aSyn 5UTR act -170.
For O=C(Nc1cccc(Cl)c1)Nc1cccc(Cl)c1 the results were aSyn 5UTR act -136.9.
Screening CCn1cc(SCC(=O)N2CCOCC2)c2ccccc21 returned aSyn 5UTR act -114.
`O=Cc1cc2ccccc2nc1SCc1ccc(Cl)c(Cl)c1` gave aSyn 5UTR act inactive.
Screening Cc1csc(=N)n1-c1ccc(Cl)cc1 returned aSyn 5UTR act -144.
`Fc1cc(Br)ccc1COc1ccc(-c2nnco2)cc1` gave aSyn 5UTR act -133.
For COc1ccccc1NC(=O)c1ccc2nsnc2c1 the results were aSyn 5UTR act -112.
Screening CCc1ccc(NC(=O)c2[nH]c(C)c(C(C)=O)c2C)cc1 returned aSyn 5UTR act -223.
For CCOC(=O)c1c(NC(=S)N2CCN(C)CC2)sc2c1CCN(C(=O)OCC)C2 the results were aSyn 5UTR act -62.9.
Cc1cccc(C(=O)NC2CCCCCCC2)c1 was read as aSyn 5UTR act -214.
For O=C1OCCC1Sc1nnc(-c2ccc(Cl)cc2Cl)o1 (stereo not drawn) the results were aSyn 5UTR act inactive.
`CC(C)c1ccc(/C=C2\SC(=O)N(CC(=O)NC3CCS(=O)(=O)C3)C2=O)cc1` (stereo not drawn) gave aSyn 5UTR act -90.
Screening CCCC#Cc1ccc2c(c1)COc1c3ccccc3nn1-2 returned aSyn 5UTR act -76.
For Cn1c(C(=O)N2COCC2(C)C)cc2c(=O)n3ccccc3nc21 the results were aSyn 5UTR act -80.9.
`CC(C)c1cc2c(c(O)c1O)[C@@]13CCCC(C)(C)C1CC2OC3=O` (stereo partly drawn) gave aSyn 5UTR act -125.8.
Screening CCOc1cc(/C=C(/C#N)C(=O)Nc2ccc(O)cc2)cc(Br)c1O returned aSyn 5UTR act inactive.
`O=C(NCC1CCCCC1)c1cc2ccccc2cc1O` gave aSyn 5UTR act -109.1.
`Cc1c(C(=O)Nc2cc(F)ccc2F)sc2nc3n(c(=O)c12)CCCCC3` gave aSyn 5UTR act -118.3.
CCc1ccc(NC(=O)c2ccc3ncsc3c2)cc1 was read as aSyn 5UTR act -155.
Screening COc1ccc(OCc2ccc(C(=O)O)cc2)cc1 returned aSyn 5UTR act -111.
Screening COc1ccc2nc(NC(=O)CSC3=NCCS3)sc2c1 returned aSyn 5UTR act -88.
O=C1c2ccccc2NC(c2ccc(O)cc2)N1c1ccccc1 (stereo not drawn) was read as aSyn 5UTR act -64.
Screening Cc1csc2nc(CSc3nc4ccccc4o3)c(Br)n12 returned aSyn 5UTR act -129.1.
`Cc1ccc2c(c1)C1CN(C)CCC1N2C(=O)Nc1ccc(Cl)cc1` (stereo not drawn) gave aSyn 5UTR act -66.
For O=c1c2ccccc2oc2nc(-c3ccco3)n(-c3ccccc3)c(=O)c12 the results were aSyn 5UTR act -251.
For CN(C(=O)Nc1cnc2ccccc2c1)c1ccccc1 the results were aSyn 5UTR act -88.7.
`COc1cccc(CNc2nc3ccccc3n2C)c1O` gave aSyn 5UTR act -94.
For COc1cc2c(cc1O)CC[C@@H]1[C@@H]2CC[C@]2(C)[C@@H](O)CC[C@@H]12 the results were aSyn 5UTR act inactive.
`Cc1ccc(N(C)S(=O)(=O)c2ccc(-c3cnc(C4CC4)o3)cc2)cc1` gave aSyn 5UTR act inactive.
